Measured values published in PubChem BioAssay AID1159580 (chemical genetic matrix, 2015).
Values joined by “and” are separate entries in the source; they are usually repeats but may differ in a detail not shown here. Identical values can stand only once. Screen size: about 5,500 compounds; about 2,000 (36%) were called active. Not shown: some 18% with an inconclusive outcome. No stated cut-off is given here; in the data, active means normalized growth mostly below about 0.91 (no sharp cut-off); inconclusive means no clear call, values can overlap the other calls; inactive means mostly above about 0.92. This is one part of the list.

Assay: chemical genetic growth profiling, strain panel (AID 1159580);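 further: tested at 20 µM; growth read once vehicle control cultures reached saturation at 30 °C; 1 = growth at the plate median or of vehicle wells; lower values mean less growth of the strain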
Conditions: S. cerevisiae deletion strains, growth OD

Measured: normalized growth

COC(=O)C1[C@H]2C[C@H]3c4[nH]c5ccccc5c4CCN3C[C@@H]2CC[C@@H]1O (some centres not stated)
inactive: locus YAL013W, strain DEP1, active compounds read low 1.02 | locus YAL021C, strain ccr4, active compounds read low 0.991 | locus YAL026C, strain drs2, active compounds read low 0.981 | locus YAL030W, strain snc1, active compounds read low 0.976 | locus YBL061C, strain skt5, active compounds read low 0.982 | locus YBR009C, strain hhf1, active compounds read low 0.978 | locus YBR021W, strain FUR4, active compounds read low 1.01 | locus YBR023C, strain chs3, active compounds read low 0.964 | locus YBR171W, strain sec66, active compounds read low 0.96 | locus YBR229C, strain ROT2, active compounds read low 1 | locus YBR231C, strain swc5, active compounds read low 0.965 | locus YBR279W, strain paf1, active compounds read low 0.962 | locus YCL011C, strain gbp2, active compounds read low 0.954 | locus YCL016C, strain dcc1, active compounds read low 0.973 | locus YCL029C, strain bik1, active compounds read low 1.03 | locus YCL061C, strain MRC1, active compounds read low 0.976 | locus YCL069W, strain vba3, active compounds read low 0.981 | locus YCR088W, strain abp1, active compounds read low 0.977 | locus YDL005C, strain med2, active compounds read low 0.971 | locus YDL035C, strain GPR1, active compounds read low 1.02 | locus YDL040C, strain nat1, active compounds read low 0.974 | locus YDL074C, strain BRE1, active compounds read low 1.05 | locus YDL101C, strain DUN1, active compounds read low 1.01 | locus YDL134C, strain PPH21, active compounds read low 1.02 | locus YDL185W, strain tfp1, active compounds read low 1.02 | locus YDL192W, strain arf1, active compounds read low 1.02 | locus YDR001C, strain nth1, active compounds read low 0.964 | locus YDR069C, strain doa4, active compounds read low 0.954 | locus YDR101C, strain arx1, active compounds read low 1.01 | locus YDR137W, strain rgp1, active compounds read low 0.945 | locus YDR150W, strain NUM1, active compounds read low 1.01 | locus YDR159W, strain sac3, active compounds read low 0.925 | locus YDR162C, strain NBP2, active compounds read low 1.01 | locus YDR195W, strain ref2 0.943 | locus YDR297W, strain sur2, active compounds read low 0.979 | locus YDR318W, strain mcm21, active compounds read low 1.03 | locus YDR334W, strain swr1, active compounds read low 0.946 | locus YDR335W, strain msn5, active compounds read low 0.97 | locus YDR388W, active compounds read low 1.02 | locus YDR392W, strain spt3, active compounds read low 1.01 | locus YDR502C, strain sam2, active compounds read low 1.01 | locus YEL003W, strain gim4, active compounds read low 0.97 | locus YEL037C, strain rad23, active compounds read low 0.979 | locus YEL061C, strain CIN8 (second series), active compounds read low 0.962 | locus YEL061C, strain CIN8, active compounds read low 1.01 | locus YER015W, strain faa2, active compounds read low 0.983 | locus YER016W, strain bim1, active compounds read low 0.982 | locus YER110C, active compounds read low 1.01 | locus YER111C, strain swi4, active compounds read low 0.986 | locus YER155C, strain BEM2 (second series), active compounds read low 0.945 | locus YER155C, strain BEM2, active compounds read low 1.01 | locus YER167W, strain BCK2, active compounds read low 1.01 | locus YFR010W, strain ubp6, active compounds read low 0.952 | locus YGL078C, strain dbp3, active compounds read low 1.01 | locus YGL086W, strain mad1, active compounds read low 1 | locus YGL167C, strain pmr1, active compounds read low 0.944 | locus YGL173C, strain kem1, active compounds read low 0.989 | locus YGL227W, strain vid30, active compounds read low 0.962 | locus YGL240W, strain doc1, active compounds read low 0.954 | locus YGL248W, strain PDE1, active compounds read low 1.01 | locus YGL253W, strain hxk2, active compounds read low 0.975 | locus YGR078C, strain PAC10, active compounds read low 1.03 | locus YGR135W, strain pre9, active compounds read low 1.01 | locus YGR229C, strain SMI1, active compounds read low 1.01 | locus YGR252W, strain gcn5, active compounds read low 0.976 | locus YHR013C, strain ard1, active compounds read low 0.979 | locus YHR027C, strain rpn1, active compounds read low 0.972 | locus YHR030C, strain SLT2, active compounds read low 1.02 | locus YHR079C, strain IRE1 (second series), active compounds read low 1.02 | locus YHR079C, strain IRE1, active compounds read low 1.02 | locus YHR094C, strain hxt1, active compounds read low 1.01 | locus YHR129C, strain ARP1, active compounds read low 0.999 | locus YHR142W, strain chs7, active compounds read low 0.983 | locus YHR200W, strain rpn10, active compounds read low 1.02 | locus YIL066C, strain RNR3, active compounds read low 1.02 | locus YIL073C, strain SPO22, active compounds read low 1.05 | locus YIL125W, strain kgd1, active compounds read low 1.01 | locus YIR030C, strain dcg1, active compounds read low 1.02 | locus YJL092W, strain hpr5, active compounds read low 0.982 | locus YJL095W, strain BCK1 (second series), active compounds read low 0.981 | locus YJL095W, strain BCK1, active compounds read low 1.05 and 1.01 | locus YJL115W, strain asf1, active compounds read low 0.966 | locus YJL129C, strain trk1, active compounds read low 0.977 | locus YJL134W, strain LCB3, active compounds read low 1.01 | locus YJL154C, strain vps35, active compounds read low 0.964 | locus YJL164C, strain tpk1, active compounds read low 1 | locus YJL166W, strain qcr8, active compounds read low 0.953 | locus YJL168C, strain set2, active compounds read low 1.02 | locus YJL187C, strain SWE1 (second series), active compounds read low 1.03 | locus YJL187C, strain SWE1, active compounds read low 0.98 | locus YJR043C, strain POL32, active compounds read low 1.02 | locus YJR066W, strain TOR1, active compounds read low 1.02
